Experimental data as given in PubChem BioAssay (NCATS).
Inconclusive results are not listed. The source made the active and inactive calls. Unless noted, calls follow the shape of the dose curve; as a rule, active = well fitted curve in the direction sought with a large enough effect; inconclusive = small, poorly fitted or top-dose-only effect, or another doubt; inactive = no such curve, though single readings can be large; an effect the other way counts as inactive or inconclusive.

Legend:
[1] = target: Lysosomal acid glucosylceramidase (Homo sapiens) (UniProt P04062); test: Glucocerebrosidase-p2 (AID 348; in the data active = potency below about 10 µM; also: potency is read from the fitted curve at half-maximal effect); conditions: purified GBA, blue fluorogenic substrate, 40 min
Chain of Lysosomal acid glucosylceramidase (Homo sapiens) (P04062 whole entry, looked up): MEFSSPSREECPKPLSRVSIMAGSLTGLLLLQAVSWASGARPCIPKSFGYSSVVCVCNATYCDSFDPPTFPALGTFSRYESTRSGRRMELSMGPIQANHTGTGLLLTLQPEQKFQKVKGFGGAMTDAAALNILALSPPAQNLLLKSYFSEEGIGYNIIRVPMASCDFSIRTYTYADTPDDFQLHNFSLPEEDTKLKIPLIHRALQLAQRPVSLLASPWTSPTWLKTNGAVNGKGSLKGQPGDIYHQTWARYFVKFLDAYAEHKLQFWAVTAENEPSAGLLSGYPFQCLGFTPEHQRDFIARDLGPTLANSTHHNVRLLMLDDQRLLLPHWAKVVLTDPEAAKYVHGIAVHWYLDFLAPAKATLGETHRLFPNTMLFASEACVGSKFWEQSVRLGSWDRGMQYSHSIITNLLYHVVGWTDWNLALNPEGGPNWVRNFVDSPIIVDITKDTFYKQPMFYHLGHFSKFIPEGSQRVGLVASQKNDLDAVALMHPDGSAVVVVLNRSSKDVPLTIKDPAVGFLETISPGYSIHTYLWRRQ
In short: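 Normal human glucocerebrosidase (0.2 nM) with blue fluorogenic substrate (80 uM final) in citrate/phosphate pH 5.9 with 10mM sodium taurocholate, 0.01% tween-20; 40 min RT, NaOH/glycine stop; fluorescence Ex 365/Em 440; AC50 from a titration from 0.6 nM upwards.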

[2] = AP1 Signaling Pathway (AID 357; active = well fitted curve in either direction with a large enough effect, not every such curve was filed as active; also: % is scaled to controls: 0 for no effect and ±100 for the full control effect); conditions: ME-180 AP-1-bla reporter, EGF-induced, beta-lactamase ratio, 5 h; at 7.69 µM (top of the series) unless noted
In short: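 ME-180 cells with beta-lactamase reporter under AP-1 response element, stimulated with EC50 EGF; compounds tested in titration series, 5 h at 37 °C. CCF4 substrate added 2.5 h at room temperature; 460/530 nm emission ratio gave %activity and AC50.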

[3] = target: Cytochrome P450 1A2 (Homo sapiens) (UniProt P05177); test: p450-cyp1a2 (AID 410; calls by dose curve; also: potency is read from the fitted curve at half-maximal effect)
Chain of Cytochrome P450 1A2 (Homo sapiens) (P05177 whole entry, looked up): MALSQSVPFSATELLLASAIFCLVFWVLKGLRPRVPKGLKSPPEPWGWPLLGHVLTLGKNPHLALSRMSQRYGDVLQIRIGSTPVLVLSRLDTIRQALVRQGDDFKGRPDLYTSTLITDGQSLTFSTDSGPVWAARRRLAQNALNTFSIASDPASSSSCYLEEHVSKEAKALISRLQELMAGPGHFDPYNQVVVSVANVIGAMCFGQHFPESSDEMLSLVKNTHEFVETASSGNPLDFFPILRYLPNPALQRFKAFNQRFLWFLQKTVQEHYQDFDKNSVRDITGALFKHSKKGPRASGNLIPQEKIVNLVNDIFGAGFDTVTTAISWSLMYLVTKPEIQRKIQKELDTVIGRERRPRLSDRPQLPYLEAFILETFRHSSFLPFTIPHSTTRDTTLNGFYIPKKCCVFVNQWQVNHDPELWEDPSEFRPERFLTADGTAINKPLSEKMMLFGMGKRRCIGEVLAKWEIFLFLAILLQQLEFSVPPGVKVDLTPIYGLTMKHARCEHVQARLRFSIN
In short: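 Read-out is luminescence from luciferin produced by CYP1A2 demethylation of Luciferin-ME (100uM, at Km). Detection reagent stopped the 60 min NADPH-dependent reaction; signals were normalized to 57 uM furafylline.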

[4] = NFAT Signaling Pathway (AID 444; active = well fitted curve in either direction with a large enough effect, not every such curve was filed as active;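 also: carbachol stimulus at about its EC50 of 1 µM final; % is scaled to controls: 0 for no effect and ±100 for the full control effect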); conditions: Jurkat NFAT-bla M1, carbachol, beta-lactamase ratio, 5 h; at 7.69 µM (top of the series) unless noted
In short: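 Jurkat cells carrying an NFAT-driven β-lactamase reporter and co-transfected muscarinic M1 receptor were treated with compound plus carbachol (1 uM final, an EC50 level) for 5 h at 37 °C. CCF4 loading followed for 1 h at RT; 460/530 nm ratio gave %activity.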

[5] = Stat Signaling Pathway (AID 446; active = well fitted curve in either direction with a large enough effect, not every such curve was filed as active;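 also: ME-180 cervical cancer cells given 40 pM IL-6 alongside compound; SIE-controlled beta-lactamase reporter measured as 460/530 nm FRET emission ratio; % is scaled to controls: 0 for no effect and ±100 for the full control effect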); conditions: ME-180 (cervical carcinoma) SIE beta-lactamase reporter, IL-6 stimulated, 5 h; at 7.69 µM (top of the series) unless noted
In short: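 Overnight-plated ME-180 cells bearing a STAT Inducible Element beta-lactamase reporter; 5 h co-exposure to compound and 40 pM IL-6; values normalized to 300 pM IL-6 and 125 nM JAK inhibitor controls.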

[6] = target: Glucocorticoid receptor (Homo sapiens) (UniProt P04150); test: GR-GFP Redistribution (AID 450;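 active = compounds whose dose series gives a full or clear partial fitted curve of increased nuclear translocation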; also: potency is read from the fitted curve at half-maximal effect); conditions: U2OS GR-GFP nuclear translocation, laser cytometry, 2 h
Chain of Glucocorticoid receptor (Homo sapiens) (P04150 whole entry, looked up, the tested form may be a part): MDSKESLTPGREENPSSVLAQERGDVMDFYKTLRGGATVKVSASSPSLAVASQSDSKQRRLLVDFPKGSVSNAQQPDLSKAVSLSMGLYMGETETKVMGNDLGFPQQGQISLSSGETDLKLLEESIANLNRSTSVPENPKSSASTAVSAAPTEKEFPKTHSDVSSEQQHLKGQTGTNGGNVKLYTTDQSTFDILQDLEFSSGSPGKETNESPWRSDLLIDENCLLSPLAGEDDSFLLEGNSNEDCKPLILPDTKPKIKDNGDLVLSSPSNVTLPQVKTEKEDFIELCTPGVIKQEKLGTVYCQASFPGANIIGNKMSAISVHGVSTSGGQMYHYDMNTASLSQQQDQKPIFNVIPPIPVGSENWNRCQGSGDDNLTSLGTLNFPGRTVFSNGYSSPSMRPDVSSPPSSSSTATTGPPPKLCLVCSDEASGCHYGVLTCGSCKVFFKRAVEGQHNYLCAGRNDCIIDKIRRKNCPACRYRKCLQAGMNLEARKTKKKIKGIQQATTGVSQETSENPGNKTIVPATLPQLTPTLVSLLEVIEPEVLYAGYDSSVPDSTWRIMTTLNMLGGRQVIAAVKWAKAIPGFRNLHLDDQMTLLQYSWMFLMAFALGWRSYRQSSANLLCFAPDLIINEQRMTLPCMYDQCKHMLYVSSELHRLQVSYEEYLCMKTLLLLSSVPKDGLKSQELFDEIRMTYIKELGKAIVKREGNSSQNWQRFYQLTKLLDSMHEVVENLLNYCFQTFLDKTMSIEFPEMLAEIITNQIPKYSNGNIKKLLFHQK

[7] = target: Glucocorticoid receptor (Homo sapiens) (UniProt P04150); test: GR-EFC Redistribution (AID 451; calls by dose curve; also: potency is read from the fitted curve at half-maximal effect); conditions: CHO-K1 GR-EFC translocation, beta-gal luminescence, 2 h
In short: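 CHO-K1 cells stably expressing nuclear-localized β-gal enzyme acceptor and GR fused C-terminally to the enzyme donor fragment; ligand-driven nuclear translocation restores β-gal by complementation. Compounds titrated up to 46 uM final, 2 h at 37 °C; luminescence read.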

[8] = target: Mitogen-activated protein kinase 10 (Mus musculus) (UniProt Q61831); test: JNK3 AlphaScreen Assay (AID 530; active = well fitted curve in either direction with a large enough effect, not every such curve was filed as active;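 also: kinase came from lysate of stimulated human HepG2 cells; signal reports phosphorylation of biotinylated GST-cJun 1-79 at Ser73 with 10 µM ATP; % is scaled to controls: 0 for no effect and ±100 for the full control effect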)
In short: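 Biotinylated GST-cJun(1-79) served as substrate for JNK3 in HepG2 lysates stimulated with IL-1beta and TNF-alpha. ATP was 10 uM final, pH 7.6. Ser73 phosphorylation was quantified by AlphaScreen (680 nm excitation).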

[9] = target: Cytochrome P450 3A4 (Homo sapiens) (UniProt P08684); test: qHTS Assay for Inhibitors and Substrates of Cytochrome P450 3A4 (AID 884); also: potency is read from the fitted curve at half-maximal effect; nearly all actives have a fitted effect of over 50% in size
Chain of Cytochrome P450 3A4 (Homo sapiens) (P08684 whole entry, looked up): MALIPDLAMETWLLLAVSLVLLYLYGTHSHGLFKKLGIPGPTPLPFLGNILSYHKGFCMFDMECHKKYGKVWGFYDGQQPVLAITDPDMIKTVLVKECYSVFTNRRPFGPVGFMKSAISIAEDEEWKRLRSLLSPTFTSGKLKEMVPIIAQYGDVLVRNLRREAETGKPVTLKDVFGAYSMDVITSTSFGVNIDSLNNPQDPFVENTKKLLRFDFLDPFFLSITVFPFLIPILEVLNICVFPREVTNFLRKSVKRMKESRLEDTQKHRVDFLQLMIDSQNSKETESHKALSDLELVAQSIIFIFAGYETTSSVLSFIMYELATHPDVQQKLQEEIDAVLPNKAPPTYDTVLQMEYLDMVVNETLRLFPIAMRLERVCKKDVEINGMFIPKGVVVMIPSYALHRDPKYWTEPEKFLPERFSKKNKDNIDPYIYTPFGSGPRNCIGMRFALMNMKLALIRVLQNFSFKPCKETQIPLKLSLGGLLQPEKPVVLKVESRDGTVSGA
In short: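 Luminescent readout of luciferin produced by CYP3A4 (20 nM) dealkylation of Luciferin-PPXE, 25 uM (its KM). NADPH-driven reaction ran 60 min at RT after 10 min compound preincubation; data scaled to 57 uM ketoconazole as 100% inhibition.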

[10] = target: Cytochrome P450 3A4 (Homo sapiens) (UniProt P08684); test: qHTS Assay for Activators of Cytochrome P450 3A4 (AID 885); also: nearly all actives have a fitted effect of over 65% in size
In short: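 Using 20nM recombinant human CYP3A4 in potassium phosphate (200mM), substrate Luciferin-PPXE at 25uM, luminescent luciferin detection followed a 60-min RT NADPH reaction; data scaled to 57 uM ketoconazole.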

[11] = target: Cytochrome P450 2C19 (Homo sapiens) (UniProt P33261); test: qHTS Assay for Inhibitors and Substrates of Cytochrome P450 2C19 (AID 899); also: potency is read from the fitted curve at half-maximal effect; nearly all actives have a fitted effect of over 60% in size
Chain of Cytochrome P450 2C19 (Homo sapiens) (P33261 whole entry, looked up): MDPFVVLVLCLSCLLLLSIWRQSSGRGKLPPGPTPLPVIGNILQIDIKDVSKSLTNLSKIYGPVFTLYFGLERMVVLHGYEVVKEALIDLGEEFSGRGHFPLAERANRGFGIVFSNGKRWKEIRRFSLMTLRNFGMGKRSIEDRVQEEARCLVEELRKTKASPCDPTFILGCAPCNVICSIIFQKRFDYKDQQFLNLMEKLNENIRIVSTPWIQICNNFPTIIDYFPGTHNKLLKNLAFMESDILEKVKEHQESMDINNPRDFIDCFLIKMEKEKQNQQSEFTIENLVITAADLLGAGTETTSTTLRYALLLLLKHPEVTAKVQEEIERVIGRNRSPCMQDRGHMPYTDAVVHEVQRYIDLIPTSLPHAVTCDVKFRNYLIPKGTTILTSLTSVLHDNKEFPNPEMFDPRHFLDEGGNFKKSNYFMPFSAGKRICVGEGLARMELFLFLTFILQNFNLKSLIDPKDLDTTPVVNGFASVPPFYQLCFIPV
In short: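 Human CYP2C19 (5nM) with Luciferin-H EGE at 10uM (its KM) in 50mM KPO4 was preincubated with compound for 10 min at 37C. NADPH regeneration started a 60 min 37C reaction. Luciferin was read by luminescence, normalized to 57uM ketoconazole.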

[12] = target: Dual specificity protein kinase CLK4 (Homo sapiens) (UniProt Q9HAZ1); test: qHTS Assay for Inhibitors of CDC-like Kinase 4 (Kinase-Glo Assay) (AID 1770); also: nearly all actives have a fitted effect of over 65% in size; also: potency is read from the fitted curve at half-maximal effect
Chain of Dual specificity protein kinase CLK4 (Homo sapiens) (Q9HAZ1 whole entry, looked up): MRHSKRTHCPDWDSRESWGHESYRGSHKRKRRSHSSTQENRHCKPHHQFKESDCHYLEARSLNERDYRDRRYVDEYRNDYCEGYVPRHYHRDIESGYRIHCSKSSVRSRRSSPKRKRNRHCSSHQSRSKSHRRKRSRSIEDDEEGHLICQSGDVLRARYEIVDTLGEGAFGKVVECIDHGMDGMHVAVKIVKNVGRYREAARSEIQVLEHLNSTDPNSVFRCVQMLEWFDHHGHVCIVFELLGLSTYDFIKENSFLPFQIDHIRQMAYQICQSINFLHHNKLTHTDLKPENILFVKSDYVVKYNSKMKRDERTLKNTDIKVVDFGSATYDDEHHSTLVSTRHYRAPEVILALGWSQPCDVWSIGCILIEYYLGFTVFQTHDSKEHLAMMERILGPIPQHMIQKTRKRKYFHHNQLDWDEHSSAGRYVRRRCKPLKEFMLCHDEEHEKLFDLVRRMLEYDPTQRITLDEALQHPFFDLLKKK
In short: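 25 nM Clk4 with 100 uM RS repeat peptide and 1 uM ATP (final) in Tris pH7.5, 10 mM MgCl2, 4.5 h at room temperature. Remaining ATP measured by Kinase-Glo luciferase luminescence.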

[13] = target: Dual specificity protein kinase CLK4 (Homo sapiens) (UniProt Q9HAZ1); test: qHTS Assay for Inhibitors of CDC-like Kinase 4 (ADP-Glo Assay) (AID 1771); also: nearly all actives have a fitted effect of over 70% in size; also: potency is read from the fitted curve at half-maximal effect
In short: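 In this ADP-Glo format, 1 uM ATP and 100 uM RS peptide served as substrates for 25 nM Clk4 in Mg2+/EGTA/DTT/Triton buffer; reactions ran 1 hr at room temperature before luminescent ADP quantification.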

[14] = target: Ubiquitin carboxyl-terminal hydrolase 1 (Homo sapiens) (UniProt O94782); test: Inhibitors of USP1/UAF1: Pilot qHTS (AID 504865);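 also: rhodamine fluorescence freed from ubiquitin-rhodamine substrate followed over time; top concentration of the series differs between compounds; % is scaled to controls: 0 for no effect and ±100 for the full control effect; nearly all actives have a fitted effect of over 35% in size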
Chain of Ubiquitin carboxyl-terminal hydrolase 1 (Homo sapiens) (O94782 whole entry, looked up): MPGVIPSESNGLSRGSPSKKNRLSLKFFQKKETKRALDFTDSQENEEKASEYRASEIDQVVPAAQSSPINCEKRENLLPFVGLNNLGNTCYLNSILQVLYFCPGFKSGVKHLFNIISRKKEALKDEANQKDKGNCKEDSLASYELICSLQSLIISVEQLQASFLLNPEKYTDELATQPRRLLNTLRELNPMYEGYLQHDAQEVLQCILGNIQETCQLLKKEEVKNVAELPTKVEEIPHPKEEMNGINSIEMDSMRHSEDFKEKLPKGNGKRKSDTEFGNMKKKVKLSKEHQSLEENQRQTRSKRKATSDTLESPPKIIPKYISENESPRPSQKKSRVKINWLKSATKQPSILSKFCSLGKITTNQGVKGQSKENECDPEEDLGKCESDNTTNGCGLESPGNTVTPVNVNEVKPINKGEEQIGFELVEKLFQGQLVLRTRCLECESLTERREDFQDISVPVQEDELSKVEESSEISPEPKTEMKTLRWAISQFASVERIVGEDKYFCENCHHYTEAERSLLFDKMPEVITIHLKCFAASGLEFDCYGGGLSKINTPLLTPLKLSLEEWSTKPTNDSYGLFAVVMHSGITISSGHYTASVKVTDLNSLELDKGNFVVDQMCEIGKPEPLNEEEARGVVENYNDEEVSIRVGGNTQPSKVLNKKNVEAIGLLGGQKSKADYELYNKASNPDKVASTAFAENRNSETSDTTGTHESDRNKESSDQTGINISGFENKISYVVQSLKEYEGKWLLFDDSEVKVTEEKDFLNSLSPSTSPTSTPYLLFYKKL
In short: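 USP1/UAF1 complex at 1 nM preincubated 15 min at room temperature with compound, then Ub-Rho substrate added at 150 nM final. Fluorescence (480/540 nm) read kinetically in 50 mM HEPES pH 7.8, 0.5 mM EDTA, 1 mM TCEP, 0.1 mg/ml BSA, 0.01% Tween-20.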

[15] = Primary qHTS for small molecule stabilizers of the endoplasmic reticulum resident proteome: Secreted ER Calcium Modulated Protein (SERCaMP) assay (AID 1508630); also: % is scaled to controls: 0 for no effect and ±100 for the full control effect
In short: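 The SH-SY5Y reporter protocol was run at 3 concentrations up to 38.3 uM (primary) or 11 concentrations (follow-up): 16 h compound, 100 nM thapsigargin for 4 h, then extracellular luciferase luminescence.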

[16] = target: Cytochrome P450 2C9 (Homo sapiens) (UniProt P11712); test: qHTS Assay for Inhibitors and Substrates of Cytochrome P450 2C9 (AID 883); also: potency is read from the fitted curve at half-maximal effect; nearly all actives have a fitted effect of over 60% in size
In short: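 Human CYP2C9 (10nM) hydroxylated Luciferin-H (100uM, at its KM) to luciferin in 25mM KPO4. Compound was preincubated 10 min at 37C, then NADPH regeneration started a 60 min reaction at 37C. Luminescence was read after detection reagent, normalized to 57uM sulphaphenazole.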

[17] = target: Cytochrome P450 2D6 (Homo sapiens) (UniProt P10635); test: qHTS Assay for Inhibitors and Substrates of Cytochrome P450 2D6 (AID 891); also: potency is read from the fitted curve at half-maximal effect; nearly all actives have a fitted effect of over 60% in size
In short: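 Luminescent read-out of luciferin formed by 5 nM human CYP2D6 demethylating 30 uM Luciferin-ME EGE (Km level) over 60 min at room temperature after NADPH regeneration addition. Data normalized to full inhibition by 1.43 uM quinidine.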

[18] = target: 3',5'-cyclic-AMP phosphodiesterase 4B (Homo sapiens) (UniProt Q07343); test: qHTS Assay for Inhibitors of PDE-IV (AID 607; active = well fitted activation curve with a large enough effect in the main read-out, with a control signal flat, not every such curve was filed as active; also: % of control where 0% means no effect)
Chain of 3',5'-cyclic-AMP phosphodiesterase 4B (Homo sapiens) (Q07343 whole entry, looked up): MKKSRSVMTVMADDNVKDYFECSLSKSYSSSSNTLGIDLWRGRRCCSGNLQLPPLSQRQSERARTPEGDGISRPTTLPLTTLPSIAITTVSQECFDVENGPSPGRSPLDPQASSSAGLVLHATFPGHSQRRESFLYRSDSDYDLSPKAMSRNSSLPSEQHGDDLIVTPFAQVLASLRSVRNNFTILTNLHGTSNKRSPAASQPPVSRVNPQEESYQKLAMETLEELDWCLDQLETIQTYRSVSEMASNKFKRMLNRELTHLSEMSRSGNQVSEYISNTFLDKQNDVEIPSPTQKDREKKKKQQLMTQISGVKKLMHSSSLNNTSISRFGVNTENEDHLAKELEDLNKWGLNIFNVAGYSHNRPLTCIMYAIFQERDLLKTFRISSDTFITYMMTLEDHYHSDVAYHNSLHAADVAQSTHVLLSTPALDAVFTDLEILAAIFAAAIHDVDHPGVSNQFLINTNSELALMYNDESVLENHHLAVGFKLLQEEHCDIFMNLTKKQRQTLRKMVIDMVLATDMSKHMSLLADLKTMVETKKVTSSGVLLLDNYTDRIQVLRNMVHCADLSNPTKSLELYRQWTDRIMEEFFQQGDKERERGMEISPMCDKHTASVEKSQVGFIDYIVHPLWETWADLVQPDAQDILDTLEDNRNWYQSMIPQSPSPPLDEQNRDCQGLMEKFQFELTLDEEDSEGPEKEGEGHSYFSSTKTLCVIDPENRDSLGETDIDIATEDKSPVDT
In short: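 Live HEK293 cells with a modified cyclic nucleotide-gated (CNG) channel report intracellular cAMP via membrane-potential dye fluorescence (ex 535/em 590 nm). Endogenous PDE-IV was targeted. Compounds were tested at up to 22.9 uM final; RO 20-1724 100 uM served as control.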

COc1cccc(-c2cncnc2NCc2cccc(C)c2)c1
active: Potency [3] 2 µM | Potency [9] 0.398 µM | Potency [11] 0.794 µM | Potency [12] 31.6 µM | Potency [13] 25.1 µM
inactive: Potency [1] > 11.4 µM | activity change, negative = inhibition [2] -11.8% | activity change, negative = inhibition [4] -0.339% | activity, negative = inhibition [5] -10.4% | Potency [6] > 46 µM | Potency [7] > 46 µM | Potency [8] | Potency [10] | Potency [14] | outcome [15]

c1cncc(-c2nccc(NCc3cccs3)n2)c1
inactive: Potency [1] > 11.4 µM | activity change, negative = inhibition [2] 4.03% | activity change, negative = inhibition [4] 13.5% | activity, negative = inhibition [5] -3.1% | Potency [6] > 46 µM | Potency [7] > 46 µM | Potency [8] | Potency [10] | Potency [14] | outcome [15]
active: Potency [3] 0.2 µM | Potency [16] 0.398 µM | Potency [17] 0.631 µM | Potency [11] 7.94 µM | Potency [12] 14.1 µM | Potency [13] 10 µM

CN(C)c1ncc2nc(-c3ccccc3)c(=O)n(CCC#N)c2n1
inactive: Potency [1] > 11.4 µM | activity change, negative = inhibition [2] -4.57% | Potency [6] > 9.22 µM | Potency [7] > 46 µM | Potency [8] | Potency [12] | Potency [13] | Potency [14] | outcome [15]
active: Potency [3] 1.58 µM

c1cncc(-c2ccc3ncnc(NC4CCNCC4)c3c2)c1
active: Potency [3] 12.6 µM | Potency [12] 14.1 µM | Potency [13] 15.8 µM
inactive: Potency [1] > 11.4 µM | activity change, negative = inhibition [2] 5.15% | activity change, negative = inhibition [4] 13.2% | activity, negative = inhibition [5] 3.6% | Potency [6] > 46 µM | Potency [7] > 46 µM | Potency [8] | Potency [18] | Potency [10] | Potency [14] | outcome [15]

COCCn1c(=O)c(-c2ccc(OC)cc2)nc2cnc(N3CCOCC3)nc21
inactive: Potency [1] > 11.4 µM | activity change, negative = inhibition [2] -13.6% | activity change, negative = inhibition [4] 8.4% | activity, negative = inhibition [5] 25.9% | Potency [6] > 9.22 µM | Potency [7] > 46 µM | Potency [8] | Potency [18] | Potency [12] | Potency [13] | Potency [14] | outcome [15]

c1ccc(Nc2nc(-c3ccc4c(c3)OCO4)nc3ccccc23)cc1
active: Potency [1] 9.63 µM | Potency [3] 1.26 µM | Potency [9] 5.01 µM | Potency [11] 3.16 µM | Potency [12] 28.2 µM | Potency [13] 31.6 µM
inactive: activity change, negative = inhibition [2] -19.9% | activity change, negative = inhibition [4] -26.1% | activity, negative = inhibition [5] -2.81% | Potency [6] > 46 µM | Potency [7] > 46 µM | Potency [8] | Potency [10] | Potency [14] | outcome [15]
